High-throughput results (PubChem BioAssay)
FXN GAA850 act: activators of GAA850 frataxin (FXN) promoter. HEK293 lucGAA850 FXN promoter luciferase reporter, 24 h; percent of 10 µM SAHA response. activation, % at 6 µM. actives 0.56% (n = 360,000);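 active means activation above the average of all compounds screened plus 3 SD, cutoff fixed separately per campaign, cut at about 7.5% in these data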
FAS TE block: blocks the thioesterase domain of human fatty acid synthase; P49327; inhibition, % at 15 µM; AID 602261; recombinant FAS-TE, OMFH fluorogenic substrate, fluorescence endpoint; actives 0.67% (n = 360,000);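 active means compounds whose normalised, plate-corrected inhibition of enzyme fluorescence in the single-dose primary screen is 50% or more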
SMARCA2 act: SMARCA2 function activation, primary screen | MG213 cells, MMTV-luciferase reporter, dexamethasone, overnight | activation, % at 9.1 µM | actives 1% (n = 370,000) | AID 652017; in the data active means activation above about 7.8%
proKLK7 act: activates the human kallikrein-7 zymogen | P49862 | purified proKLK7, EDANS-DABCYL substrate fluorescence; 100% is mature enzyme control, 0% vehicle | activation, % at 7 µM | actives 0.9% (n = 370,000);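 active means activation above the mean of all tested compounds plus 3 SD, computed per campaign excluding outliers beyond control limits, cut at about 13% in these data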
Target sequence (P49862 whole entry, looked up): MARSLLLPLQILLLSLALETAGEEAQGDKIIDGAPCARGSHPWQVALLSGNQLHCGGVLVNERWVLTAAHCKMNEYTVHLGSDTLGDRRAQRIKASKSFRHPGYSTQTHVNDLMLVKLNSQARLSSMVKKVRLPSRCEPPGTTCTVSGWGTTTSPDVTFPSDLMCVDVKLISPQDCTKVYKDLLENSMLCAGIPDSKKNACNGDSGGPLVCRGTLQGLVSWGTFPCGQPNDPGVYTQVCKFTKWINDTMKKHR
proKLK7 act conf: proKLK7 activation, confirmation | shares compounds with proKLK7 act | purified proKLK7, EDANS-DABCYL substrate fluorescence; scaled: vehicle 0, mature enzyme 100 | activation, % at 7 µM | actives 68% (n = 3,200);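 active means activation, as change over the incubation, above the mean of all tested compounds plus 3 SD, cut at about 13% in these data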
EDANS interfere: counter-screen for kallikrein-7 activators: EDANS-DABCYL optical interference | shares compounds with proKLK7 act | EDANS-DABCYL substrate fluorescence interference, no enzyme, 4 h; solvent 0%, active enzyme control 100% | activation, % at 7 µM | actives 80% (n = 3,200);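 active means activation above the all-compound mean plus 3 SD, ignoring values outside control-based bounds, cut at about 4.8% in these data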;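 further: value is the 4 h activation minus the activation read at time zero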
Each line names hits and unclear results; the compound was inactive in the other large screens (follow-up assays come after a bar, where shown). An excerpt weighted towards active compounds, which were near 2.9% of everything screened.

CC(C)C(=O)Nc1ccc(N2CCOCC2)c(S(=O)(=O)Nc2ccccc2Cl)c1	none
Cc1ccc2c(c1)c1c(n2CC(O)Cn2ccnc2C)C(=O)CCC1 (centres undefined)	proKLK7 act 17 | proKLK7 act conf inactive | EDANS interfere 15
O=C1OCCN1c1c(-c2ccccc2)c(N2CCOCC2)nc2ccccc12	none
COc1ccc(C2=Cc3ccc(OC(C)=O)cc3OC2)cc1	proKLK7 act 24.5 | proKLK7 act conf 13.6 | EDANS interfere 11.1
COC(=O)C1=NN(c2ccccc2OC)C2C(=O)N(c3ccccc3OC)C(=O)C12 (centres undefined)	proKLK7 act 15 | proKLK7 act conf inactive | EDANS interfere 11
CCOC(=O)C1=C(C)C2C3C(=O)N(c4ccccc4C)C(=O)C3C1(C)C1C(=O)N(c3ccccc3C)C(=O)C21 (centres undefined)	none
CC(C)C(=O)c1cn(CC(=O)O)c2ccccc12	none
Cc1ccccc1S(=O)(=O)N1C[C@@H]2C(C(=O)C[C@@H]3C(=O)N(C)C(=O)[C@@H]32)[C@@H]1c1ccc(Cl)cc1 (some centres undefined)	none (no result: FXN GAA850 act, FAS TE block)
CCN1C(=O)c2cccc3c(S(=O)(=O)N4CCNCC4)ccc1c23	proKLK7 act 171 | proKLK7 act conf 57 | EDANS interfere 68
CC(C)[C@H](NC(=O)[C@@H]1Cc2ccccc2CN1C(=O)OC(C)(C)C)C(=O)NC1CCCC1	none
CN(C(=O)CN1C(=O)c2cccc(N)c2C1=O)C1CCCCC1	proKLK7 act 109 | proKLK7 act conf 74 | EDANS interfere 76
COc1ccc2c(c1)CCN(C(=O)CCl)C2C1C(=O)CCCC1=O (centres undefined)	none
COc1ccc(NC(=O)C2CC(=O)N/C(=N/N=C/c3ccco3)S2)cc1 (centres undefined)	none
CCc1cc2c(CN3CCN(C)CC3)cc(=O)oc2cc1O	proKLK7 act 78 | proKLK7 act conf 68 | EDANS interfere 75
COc1cccc(NC(=O)CSc2nc3c(sc4ccccc43)c(=O)n2CCN(C)C)c1	proKLK7 act 14 | proKLK7 act conf inactive | EDANS interfere inactive
CC(C)(C)OC(=O)NCCOC(=O)c1[nH]cnc1C(=O)NCc1ccccc1	none
Cc1ccc(N(C(=O)c2csnn2)C(C(=O)NC(C)(C)C)c2cccs2)cc1 (centres undefined)	none
CSc1ccccc1NC(=O)c1cc2c(=O)n3ccccc3nc2s1	none
O=c1c(-c2ccccc2)coc2c(CN3CCCC3)c(O)ccc12	proKLK7 act 67 | proKLK7 act conf 39 | EDANS interfere 49
O=C(NCCC1=CCCCC1)C1CCN(S(=O)(=O)c2cccc(C(F)(F)F)c2)CC1	none
O=C(O)CCc1nn2cc(-c3ccccc3)nc2[nH]c1=O	proKLK7 act 55.9 | proKLK7 act conf 72.4 | EDANS interfere 81.1
COc1cc2sc(-c3ccc(S(C)(=O)=O)cc3)c(C(=O)NCc3ccc(C)o3)c2cc1OC	proKLK7 act 14 | proKLK7 act conf 23 | EDANS interfere 31
Cc1cccc(-c2cnc3cccnn23)c1	proKLK7 act 34 | proKLK7 act conf 27 | EDANS interfere 35
CC1CSc2nc3sc4c(c3c(=O)n21)CCCC4 (centres undefined)	none
CCOc1ccccc1Oc1c(C)oc2c(CN3CCN(CCO)CC3)c(O)ccc2c1=O	proKLK7 act 129 | proKLK7 act conf 68 | EDANS interfere 66
O=C1OCCN1C(=O)[C@H]1[C@H](c2ccc(Cl)cc2)C(c2ccccc2)=NN1c1ccccc1	none
O=C(c1cc2c(s1)-c1ccccc1OC2)N1CCCC1	proKLK7 act 74 | proKLK7 act conf 62 | EDANS interfere 69
CCOC(=O)N1CCN(C(=O)c2cc3c(=O)n4ccccc4nc3s2)CC1	proKLK7 act 16.9 | proKLK7 act conf 90.0 | EDANS interfere 78.5
CN(C1CC(C)(C)N(O)C(C)(C)C1)S(=O)(=O)CC12CCC(CC1=O)C2(C)C (centres undefined)	none
CCN(CC)CCN1C(=O)c2ccccc2NC1c1cc(OC)c(OC)c(OC)c1 (centres undefined)	proKLK7 act 98.5 | proKLK7 act conf 13.7 | EDANS interfere 18.0
CCOc1ccc2oc(C(=O)OCC(=O)N(CC(C)C)c3c(N)n(Cc4ccccc4)c(=O)[nH]c3=O)c(C)c2c1	none
COc1cc2c(cc1OC)CN(CC(=O)NC(=O)NCc1ccco1)CC2	proKLK7 act 47.7 | proKLK7 act conf 14.4 | EDANS interfere 13.7
C[C@@H](c1ccccc1)N1C[C@@H](COCc2ccccc2)Oc2cc(N3CCC[C@H]3CO)ccc2S1(=O)=O	none (no result: FXN GAA850 act)
N#C/C(=C(/O)CCCl)c1ccccn1	proKLK7 act 208.6 | proKLK7 act conf 389.0 | EDANS interfere 395.1
CCc1ccc(OCC(=O)N/N=C/c2cc([N+](=O)[O-])ccc2N2CCCCCC2)cc1	none
COc1ccc(-n2c(C)cc(/C=C3\SC(=S)NC3=O)c2C)cc1	none
O=C1NC(=S)SC1=Cc1ccccc1Cl	none
CC(=O)N1CCN(S(=O)(=O)c2cccc(C(=O)OCC(=O)N(Cc3ccccc3)C(C)(C)C)c2)CC1	none
Nc1nc2ncccc2cc1C(=O)NC1CCCCC1	proKLK7 act 24 (no result: FXN GAA850 act) | proKLK7 act conf 20 | EDANS interfere 25
CCc1ccccc1N1CC(C(=O)Nc2cc(C)on2)CC1=O (centres undefined)	none
CN(C)c1cccc(C(=O)OCc2cc(=O)oc3cc(O)ccc23)c1	none
COc1cccc(NC(=O)C2CC2(c2cccc(OC)c2)c2cccc(OC)c2)c1 (centres undefined)	none
C[C@@H]1C=CCCO[C@]12C(=O)N(Cc1ccccc1C(F)(F)F)c1cccc(Br)c12	none (no result: FXN GAA850 act, FAS TE block)
C/C(=N\NC(=O)c1ccoc1C)c1ccccc1	none
Cc1cc(C)c(C#N)c(Sc2nc(C)c([N+](=O)[O-])c(C)c2C#N)n1	none (no result: FXN GAA850 act)
Cc1cc(C)c2c(N)c(C(=O)Nc3nccs3)sc2n1	proKLK7 act 119.7 | proKLK7 act conf inactive | EDANS interfere inactive
CCc1cc2c(CN3CCN(CCO)CC3)cc(=O)oc2cc1O	proKLK7 act 49 | proKLK7 act conf 57 | EDANS interfere 67
O=C(Cn1ccccc1=S)c1ccc(Cl)c(Cl)c1	none
COc1ccc(CN2CC(=O)N3[C@H]4c5cc(C)ccc5OC[C@@H]4[C@H](c4ccccc4)[C@]3(C)C2=O)cc1	none
Nc1ccc(-c2ccc(C(=O)O)s2)cn1	proKLK7 act 19 | proKLK7 act conf 73 | EDANS interfere 82
Cc1oc2c(CN3CCCC(C)C3)c(O)ccc2c(=O)c1-c1ccccc1 (centres undefined)	proKLK7 act 33 | proKLK7 act conf 23 | EDANS interfere 23
COc1cc2c(cc1OC)C(C1C(=O)CCCC1=O)N(C(=O)CCl)CC2 (centres undefined)	proKLK7 act 191 | proKLK7 act conf inactive | EDANS interfere 9.2
OC1CNc2c(ccc3ccccc23)C1 (centres undefined)	proKLK7 act 14 | proKLK7 act conf inactive | EDANS interfere inactive
Nc1ccc(-c2nc3ccc(N)cc3s2)cc1	proKLK7 act 61.0 | proKLK7 act conf 67.5 | EDANS interfere 70.3
O=C(CN1C(=O)NC2(CCCCC2)C1=O)Oc1ccc2c(C(F)(F)F)cc(=O)oc2c1	proKLK7 act 63 | proKLK7 act conf 61 | EDANS interfere 66
